# Results reported in PubChem BioAssay.
# Active and inactive are the calls of the source. Unless noted, the rule behind the calls is not given here.
# Legend:
# [1] = test system: Wnt5a (protein binding on small-molecule microarray); test: Wnt5a binders on small-molecule microarray, primary screen, biophysical, 635/667 nm fluorescence (AID 1142); settings: 635 nm fluorescence, higher = more signal;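 note: fluorescence read at 667 nm with signal to noise per printed feature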
# [2] = cell viability in Huh7 cells, primary screen, cytotoxicity control for HCV replication inhibitor project, CellTiter-Glo luminescence, basal, 48 h (AID 1143); settings: Huh7 HCV replicon, higher = more signal, called active from +8 up or from −8 down;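 note: Huh7 hepatoma cells carrying a hepatitis C replication reporter with no stimulus; test concentration not given here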
# [3] = P. aeruginosa biofilm formation inhibitors, primary screen, PAO1 strain, BacTiter-Glo luminescence, LB-PBS (AID 1144); settings: 12 h, higher = more signal
# [4] = CREB reporter modulators without forskolin, primary screen, cell-based, PC12, CRE-LacZ reporter, unstimulated (AID 1145); settings: no forskolin, luminescence, 4.5 h, higher = more signal, called active from +8 up or from −8 down
# [5] = CREB reporter modulators under forskolin, primary screen, cell-based, PC12, CRE-LacZ reporter, forskolin-stimulated (AID 1146); settings: luminescence, 4.5 h, higher = more signal, called active from +8 up or from −8 down;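 note: PC12 cells with 6xCRE LacZ reporter stimulated by forskolin 10 µM; beta-galactosidase reporter signal reflecting CREB driven transcription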
# [6] = target: Streptavidin (Streptomyces avidinii) (UniProt P22629); test: streptavidin binders on small-molecule microarray, primary screen, artefact control for SMM compound annotation, biophysical, 635/667 nm fluorescence (AID 1147); settings: streptavidin binding, higher = more signal;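 note: signal reflects streptavidin binding to arrayed compounds as a control protein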
# Sequence of Streptavidin (Streptomyces avidinii) (P22629 whole entry, looked up): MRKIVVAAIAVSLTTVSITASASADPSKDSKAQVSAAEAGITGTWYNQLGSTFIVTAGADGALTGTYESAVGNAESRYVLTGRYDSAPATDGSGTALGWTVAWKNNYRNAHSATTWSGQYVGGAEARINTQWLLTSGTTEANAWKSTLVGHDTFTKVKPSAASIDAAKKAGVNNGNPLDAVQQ
# [7] = small-molecule binders of probe aInhba, primary screen, biochemical, small-molecule microarray, 635/667 nm fluorescence (AID 1148); settings: higher = more signal;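 note: score merges 667nm spot fluorescence with signal-to-noise for antibody binding to printed compounds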
# Torsin-1A (Homo sapiens) [8] = target: Torsin-1A (Homo sapiens) (UniProt O14656); test: torsin A binders from cell lysate, primary screen, small-molecule microarray, wild-type, 635/667 nm (AID 1149); settings: COS7 hTOR1A-WT lysate, 635 nm fluorescence, higher = more signal
# Sequence of Torsin-1A (Homo sapiens) (O14656 whole entry, looked up): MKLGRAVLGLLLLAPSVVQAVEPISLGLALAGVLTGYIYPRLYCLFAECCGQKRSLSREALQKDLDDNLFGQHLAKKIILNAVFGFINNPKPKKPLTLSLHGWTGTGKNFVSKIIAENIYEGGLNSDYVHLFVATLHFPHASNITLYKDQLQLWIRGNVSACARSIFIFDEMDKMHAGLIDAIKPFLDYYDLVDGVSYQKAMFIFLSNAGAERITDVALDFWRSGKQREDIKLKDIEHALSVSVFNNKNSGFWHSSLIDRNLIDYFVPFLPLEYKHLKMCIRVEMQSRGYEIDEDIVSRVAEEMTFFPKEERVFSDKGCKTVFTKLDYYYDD
# Torsin-1A (Homo sapiens) [9] = target: Torsin-1A (Homo sapiens) (UniProt O14656); test: small-molecule binders of mutant TOR1A in lysate, primary screen, cell lysate, small-molecule microarray, COS7 lysate, 635/667 nm fluorescence (AID 1150); settings: COS7 hTOR1A mutant lysate, 635 nm fluorescence, higher = more signal;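 note: score pools 667 nm emission and signal to noise measuring lysate protein binding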
# [10] = test system: Sonic hedgehog protein (Shh); test: small-molecule binders of Shh protein, primary screen, biochemical, small-molecule microarray, 635/667 nm fluorescence (AID 1151); settings: small-molecule microarray binding, 635 nm fluorescence; higher = more signal;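 note: Shh protein binding to compounds spotted on small-molecule microarray slides; score combines spot fluorescence intensity with signal-to-noise across triplicate slides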
# [11] = E. coli DRC41 culture turbidity changes, primary screen, E. coli filamentation inducer project, strain DRC41, OD650, 48 h (AID 1152);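 note: E. coli MC1000 strain DRC41 lacking acrAB efflux pump and sulA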; settings: E. coli DRC41 (acrAB sulA), higher = more signal, called active from +8 up or from −8 down
# [12] = small-molecule binders of probe aLefty1, primary screen, biochemical, small-molecule microarray, 635/667 nm fluorescence (AID 1153); settings: higher = more signal;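 note: score merges spot fluorescence with signal-to-noise ratio from the scanned slide images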
# [13] = PSAC antagonists in infected red cells, primary screen, cell-based, P. falciparum Indochina, OD700, 1 h (AID 1154); settings: P. falciparum Indochina infected RBC osmotic lysis, higher = more signal, called active from +8 up or from −8 down
# [14] = PSAC antagonists in infected red cells, primary screen, cell-based, P. falciparum Indochina, OD700, 2 h (AID 1155);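 note: lysis reports solute entry through the parasite surface anion channel PSAC; channel blockers reduce lysis of infected cells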; settings: P. falciparum Indochina infected erythrocytes, osmotic lysis OD700; higher = more signal, called active from +8 up or from −8 down
# [15] = osmotic lysis modulators in infected erythrocytes, primary screen, PSAC antagonist project, cell-based, P. falciparum Indochina, OD700, 3 h (AID 1156); settings: higher = more signal, called active from +8 up or from −8 down
# [16] = PSAC antagonists in infected red cells, primary screen, cell-based, P. falciparum Indochina, OD700, 18 h (AID 1157); settings: P. falciparum Indochina infected erythrocytes, osmotic lysis OD700, 18 h; higher = more signal, called active from +8 up or from −8 down
# [17] = modulators of S6 phosphorylation in cells, primary screen, cell-based, A549, cytoblot, luminescence, serum-stimulated (AID 1158); settings: A549 phospho-S6 cytoblot, 5 h, higher = more signal;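 note: serum-stimulated A549 lung adenocarcinoma cells; signal is phosphorylated S6 detected by cytoblot immunostaining with HRP secondary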
# [18] = target: NADPH oxidase 2 (Homo sapiens) (UniProt P04839); test: NOX2-dependent H2O2 signal modulators, primary screen, NOX inhibitor project, cell-based, HEK293-NOX2, PMA-stimulated, Amplex Red fluorescence (AID 1159); settings: 45 min, higher = more signal, called active from +8 up or from −8 down; note: test concentration not given here
# Sequence of NADPH oxidase 2 (Homo sapiens) (P04839 whole entry, looked up): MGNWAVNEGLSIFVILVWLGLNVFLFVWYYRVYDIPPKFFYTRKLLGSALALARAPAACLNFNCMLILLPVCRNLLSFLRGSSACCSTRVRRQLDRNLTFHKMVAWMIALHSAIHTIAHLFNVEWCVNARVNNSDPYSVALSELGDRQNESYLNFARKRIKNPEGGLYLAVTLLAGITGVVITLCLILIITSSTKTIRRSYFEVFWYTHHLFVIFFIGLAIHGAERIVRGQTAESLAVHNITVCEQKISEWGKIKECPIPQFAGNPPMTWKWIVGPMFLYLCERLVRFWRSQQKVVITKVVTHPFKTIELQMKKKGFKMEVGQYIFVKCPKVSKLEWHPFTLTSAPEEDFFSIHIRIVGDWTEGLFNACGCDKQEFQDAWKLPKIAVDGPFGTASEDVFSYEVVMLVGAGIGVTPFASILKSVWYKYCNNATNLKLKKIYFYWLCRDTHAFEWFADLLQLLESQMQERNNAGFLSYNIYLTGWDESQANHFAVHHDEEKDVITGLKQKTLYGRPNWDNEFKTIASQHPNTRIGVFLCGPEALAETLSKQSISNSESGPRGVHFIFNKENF
# [19] = target: NADPH oxidase 4 (Homo sapiens) (UniProt Q9NPH5); test: NOX4-dependent H2O2 signal modulators, primary screen, NOX inhibitor project, cell-based, HEK293-NOX4, tetracycline-induced, Amplex Red fluorescence (AID 1160); settings: 45 min, higher = more signal, called active from +8 up or from −8 down
# Sequence of NADPH oxidase 4 (Homo sapiens) (Q9NPH5 whole entry, looked up): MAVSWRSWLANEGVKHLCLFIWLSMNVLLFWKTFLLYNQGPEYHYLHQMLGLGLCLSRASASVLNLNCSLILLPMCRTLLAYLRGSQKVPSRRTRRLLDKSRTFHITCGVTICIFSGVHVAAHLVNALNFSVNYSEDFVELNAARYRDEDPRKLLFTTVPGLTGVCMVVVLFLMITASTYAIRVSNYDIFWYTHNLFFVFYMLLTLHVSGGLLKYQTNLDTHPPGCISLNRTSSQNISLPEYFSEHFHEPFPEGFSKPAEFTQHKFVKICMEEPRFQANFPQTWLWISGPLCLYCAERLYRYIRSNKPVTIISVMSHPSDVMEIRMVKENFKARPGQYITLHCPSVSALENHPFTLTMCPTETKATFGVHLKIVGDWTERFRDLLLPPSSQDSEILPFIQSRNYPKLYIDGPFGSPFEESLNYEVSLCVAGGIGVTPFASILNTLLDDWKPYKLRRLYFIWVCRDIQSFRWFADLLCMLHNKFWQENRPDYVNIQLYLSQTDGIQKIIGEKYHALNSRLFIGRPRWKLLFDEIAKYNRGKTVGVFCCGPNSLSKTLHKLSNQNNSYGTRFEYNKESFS
# [20] = target: NADPH oxidase 5 (Homo sapiens) (UniProt Q96PH1); test: NOX5-dependent H2O2 signal modulators, primary screen, NOX inhibitor project, cell-based, HEK293-NOX5, Amplex Red fluorescence (AID 1161); settings: HEK293-NOX5, ionomycin, 45 min, higher = more signal
# Sequence of NADPH oxidase 5 (Homo sapiens) (Q96PH1 whole entry, looked up): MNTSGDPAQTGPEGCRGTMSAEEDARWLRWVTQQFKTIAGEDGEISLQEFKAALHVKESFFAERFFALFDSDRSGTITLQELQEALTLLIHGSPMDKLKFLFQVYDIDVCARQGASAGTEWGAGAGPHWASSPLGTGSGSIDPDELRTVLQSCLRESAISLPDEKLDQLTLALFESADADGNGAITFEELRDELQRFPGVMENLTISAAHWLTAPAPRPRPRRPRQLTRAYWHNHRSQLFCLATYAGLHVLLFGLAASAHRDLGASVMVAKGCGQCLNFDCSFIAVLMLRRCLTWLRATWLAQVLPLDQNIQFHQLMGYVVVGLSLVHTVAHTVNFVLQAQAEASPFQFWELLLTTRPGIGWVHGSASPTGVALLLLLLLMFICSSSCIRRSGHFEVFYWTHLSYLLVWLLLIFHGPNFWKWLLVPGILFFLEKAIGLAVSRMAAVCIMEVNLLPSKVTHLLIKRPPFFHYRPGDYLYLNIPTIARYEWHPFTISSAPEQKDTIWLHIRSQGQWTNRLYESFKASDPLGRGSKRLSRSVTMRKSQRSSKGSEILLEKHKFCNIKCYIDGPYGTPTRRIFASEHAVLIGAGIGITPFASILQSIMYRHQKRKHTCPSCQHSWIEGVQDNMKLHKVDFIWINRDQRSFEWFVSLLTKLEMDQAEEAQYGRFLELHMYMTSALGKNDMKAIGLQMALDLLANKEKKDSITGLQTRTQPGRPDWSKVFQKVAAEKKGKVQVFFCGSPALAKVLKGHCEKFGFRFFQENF
Structure (SMILES),composite z-score [1],z-score [2],z-score [3],z-score [4],z-score [5],composite z-score [6],composite z-score [7],composite z-score (Torsin-1A (Homo sapiens) [8]),composite z-score (Torsin-1A (Homo sapiens) [9]),composite z-score [10],z-score [11],composite z-score [12],z-score [13],z-score [14],z-score [15],z-score [16],z-score [17],z-score [18],z-score [19],z-score [20]
CCCC=C(CCC)[C@@H](NS(=O)(=O)c1cccc2cccnc12)c1ccc(-c2ccccc2)cc1,0.702,-1.52 (inactive),0.923 (inactive),-0.379 (inactive),0.415 (inactive),1.42,0.475,0.274,0.371,0.632,-1.37 (inactive),0.396,0.012 (inactive),0.451 (inactive),1.24 (inactive),0.913 (inactive),0.389,-0.876 (inactive),1.59 (inactive),2.39
COc1ccc([Si](C)(C)[C@H]2[C@H](CCO)O[C@@]3(C(=O)N(Cc4ccccc4)c4ccc(N5C(=O)c6ccccc6Oc6ccccc65)cc43)[C@@H]2C)cc1,0.147,-6.59 (inactive),-0.0823 (inactive),0.324 (inactive),-0.328 (inactive),-0.069,-0.128,-0.218,0.102,0.534,0.503 (inactive),0.121,3.46 (inactive),1.45 (inactive),0.354 (inactive),1.19 (inactive),0.314,-1.35 (inactive),1.42 (inactive),0.269
COc1ccc(C(=O)Nc2cccc(CN3C(=O)[C@@]4(O[C@@H](CC(=O)N(CCO)Cc5ccccc5)[C@H]([Si](C)(C)c5ccc(OC)cc5)[C@H]4C)c4ccccc43)c2)cc1,-0.198,-4.44 (inactive),-0.244 (inactive),3.3 (inactive),-0.76 (inactive),-0.503,-0.101,0.479,1.16,1.51,1.23 (inactive),-0.443,12.3 (active),0.833 (inactive),-0.39 (inactive),-1.31 (inactive),1.58,0.306 (inactive),0.56 (inactive),2.08
CC(C)CNC(=O)[C@@]1(c2ccc([N+](=O)[O-])cc2)CC(=O)N(C2CCCCC2)[C@@H]1c1ccc(CO)cc1,0.335,-2.21 (inactive),0.901 (inactive),0.585 (inactive),0.142 (inactive),-0.0755,-0.153,0.442,0.0881,-0.158,0.706 (inactive),0.164,0.879 (inactive),-0.189 (inactive),0.0352 (inactive),-0.013 (inactive),0.358,0.382 (inactive),0.581 (inactive),0.668
C[C@]1(C(=O)NCCN2CCOCC2)c2ccccc2C(=O)N(Cc2cc(F)cc(C(F)(F)F)c2)[C@H]1c1ccc(CO)cc1,-0.187,-1.39 (inactive),-1.32 (inactive),-0.385 (inactive),-0.909 (inactive),0.0519,0.027,1.82,1.84,1.86,1.28 (inactive),0.0892,5.73 (inactive),0.651 (inactive),1.24 (inactive),0.28 (inactive),0.523,0.51 (inactive),0.798 (inactive),-0.291
CCCNC(=O)[C@@]1(Sc2ccc(C)cc2)CC(=O)N(C2CCCCC2)[C@@H]1c1ccc(CO)cc1I,0.108,-2.76 (inactive),0.687 (inactive),0.272 (inactive),1.38 (inactive),0.133,-0.198,0.0272,0.197,-0.158,-0.629 (inactive),-0.525,4.93 (inactive),0.465 (inactive),0.0133 (inactive),0.376 (inactive),-0.328,0.82 (inactive),0.142 (inactive),1.61
COCC1=C2[C@@H](CCc3ccccc3)OB(O)C[C@@H]2[C@@H]2C(=O)N(C)C(=O)[C@@H]2C1,-0.16,0.0876 (inactive),0.0987 (inactive),-0.871 (inactive),1.08 (inactive),0.0675,-0.113,0.607,-0.0933,0.588,-0.801 (inactive),0.0355,1.4 (inactive),-0.301 (inactive),-0.793 (inactive),-0.015 (inactive),-0.1,-0.116 (inactive),0.762 (inactive),0.217
COCCOC(=O)N1C(=O)[C@@]2(c3cc(C#CCNC(N)=O)ccc31)[C@H](c1ccc(OCCO)cc1)N1[C@H](c3ccccc3)[C@H](c3ccccc3)OC(=O)[C@H]1[C@@H]2C(N)=O,0.428,0.0121 (inactive),0.529 (inactive),0.228 (inactive),-0.304 (inactive),0.947,-0.0131,0.304,0.406,1.44,0.336 (inactive),-0.346,4.37 (inactive),1.02 (inactive),-0.383 (inactive),0.0173 (inactive),-0.412,1.84 (inactive),1.34 (inactive),0.646
